Results as given in the supplement of paper PMC8728848.
The entries come from a sample that favours the strongest signals as a whole.

Legend:
Assay in all cases: glycan array binding signal (z-score within array); higher = stronger binding
Conditions in all cases: glycan notation: IUPAC condensed, linker removed
[1] = biological target: Fuc(a1-2)Gal(b1-3)GlcNAc(b1-2)Man(a1-3)[Fuc(a1-2)Gal(b1-3)GlcNAc(b1-2)Man(a1-6)]Man(b1-4)GlcNAc(b1-4)[Fuc(a1-6)]GlcNAc
Procedure, shortened: (§1)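 Negative Z-scores can be read as non-binding. The Z-score is calculated within each array and then averaged across arrays of one protein sequence at different concentrations or buffers and across linkers. Arrays, 3228 in all, were curated from the Consortium for Functional Glycomics database and kept only where the protein sequence was available.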

[2] = biological target: Fuc(a1-2)Gal(b1-3)GlcNAc(b1-3)[Fuc(a1-2)Gal(b1-3)GlcNAc(b1-6)]GalNAc
Procedure, shortened: as §1

[3] = biological target: Fuc(a1-2)Gal(b1-3)[Fuc(a1-4)]GlcNAc(b1-3)[Gal(b1-4)GlcNAc(b1-6)]Gal(b1-4)Glc
Procedure, shortened: as §1

[4] = biological target: Fuc(a1-2)Gal(b1-4)GlcNAc(b1-3)Gal(b1-4)GlcNAc(b1-2)Man(a1-3)[Fuc(a1-2)Gal(b1-4)GlcNAc(b1-3)Gal(b1-4)GlcNAc(b1-2)Man(a1-6)]Man(b1-4)GlcNAc(b1-4)GlcNAc
Procedure, shortened: as §1

[5] = biological target: Fuc(a1-2)[Gal(a1-3)]Gal(b1-4)GlcNAc
Procedure, shortened: as §1

[6] = biological target: Fuc(a1-2)[Gal(a1-3)]Gal(b1-4)GlcNAc(b1-3)[Fuc(a1-2)[Gal(a1-3)]Gal(b1-4)GlcNAc(b1-6)]GalNAc
Procedure, shortened: as §1

[7] = biological target: Fuc(a1-2)[GalNAc(a1-3)]Gal(b1-3)GlcNAc(b1-6)GalNAc
Procedure, shortened: as §1

[8] = biological target: Fuc(a1-3)[Gal(b1-4)]GlcNAc(b1-3)GalNAc
Procedure, shortened: as §1

Fuc(a1-4)GlcNAc = biological target: Fuc(a1-4)GlcNAc
Procedure, shortened: as §1

Fuc(b1-3)GlcNAc = biological target: Fuc(b1-3)GlcNAc
Procedure, shortened: as §1

[9] = biological target: Gal(a1-3)Gal(b1-4)[Fuc(a1-3)]GlcNAc(b1-2)Man(a1-3)[Gal(a1-3)Gal(b1-4)[Fuc(a1-3)]GlcNAc(b1-2)Man(a1-6)]Man(b1-4)GlcNAc(b1-4)GlcNAc
Procedure, shortened: as §1

Gal(a1-4)GlcNAc = biological target: Gal(a1-4)GlcNAc
Procedure, shortened: as §1

[10] = biological target: Gal(b1-3)GlcNAc(a1-6)Gal(b1-4)GlcNAc
Procedure, shortened: as §1

[11] = biological target: Gal(b1-4)GlcNAc(b1-3)Gal(b1-3)GalNAc
Procedure, shortened: as §1

[12] = biological target: Gal(b1-4)GlcNAc(b1-3)Gal(b1-3)GlcNAc
Procedure, shortened: as §1

[13] = biological target: Gal(b1-4)GlcNAc(b1-3)Gal(b1-4)GlcNAc(b1-2)[Gal(b1-4)GlcNAc(b1-3)Gal(b1-4)GlcNAc(b1-6)]Man(a1-6)[Gal(b1-4)GlcNAc(b1-3)Gal(b1-4)GlcNAc(b1-2)Man(a1-3)]Man(b1-4)GlcNAc(b1-4)GlcNAc
Procedure, shortened: as §1

[14] = biological target: Gal(b1-4)GlcNAc(b1-3)Gal(b1-4)GlcNAc(b1-3)Gal(b1-4)GlcNAc(b1-3)Gal(b1-4)GlcNAc(b1-2)[Gal(b1-4)GlcNAc(b1-3)Gal(b1-4)GlcNAc(b1-3)Gal(b1-4)GlcNAc(b1-3)Gal(b1-4)GlcNAc(b1-6)]Man(a1-6)[Gal(b1-4)GlcNAc(b1-3)Gal(b1-4)GlcNAc(b1-3)Gal(b1-4)GlcNAc(b1-3)Gal(b1-4)GlcNAc(b1-2)Man(a1-3)]Man(b1-4)GlcNAc(b1-4)[Fuc(a1-6)]GlcNAc
Procedure, shortened: as §1

[15] = biological target: Gal(b1-4)GlcNAc(b1-3)Gal(b1-4)GlcNAc(b1-3)Gal(b1-4)GlcNAc(b1-3)Gal(b1-4)GlcNAc(b1-3)Gal(b1-4)GlcNAc(b1-2)Man(a1-3)[Gal(b1-4)GlcNAc(b1-3)Gal(b1-4)GlcNAc(b1-3)Gal(b1-4)GlcNAc(b1-3)Gal(b1-4)GlcNAc(b1-3)Gal(b1-4)GlcNAc(b1-2)Man(a1-6)]Man(b1-4)GlcNAc(b1-4)[Fuc(a1-6)]GlcNAc
Procedure, shortened: as §1

[16] = biological target: Gal3S(b1-3)[Fuc(a1-4)]GlcNAc
Procedure, shortened: as §1

Gal3S(b1-4)Glc = biological target: Gal3S(b1-4)Glc
Procedure, shortened: as §1

[17] = biological target: Gal3S(b1-4)[Fuc(a1-3)]GlcNAc6S
Procedure, shortened: as §1

[18] = biological target: GalNAc(a1-3)GalNAc(b1-3)Gal(a1-4)Gal(b1-4)GlcNAc
Procedure, shortened: as §1

Glc(b1-6)Glc = biological target: Glc(b1-6)Glc
Procedure, shortened: as §1

[19] = biological target: GlcNAc(a1-4)Gal(b1-4)GlcNAc(b1-3)Gal(b1-4)[Fuc(a1-3)]GlcNAc(b1-3)Gal(b1-4)[Fuc(a1-3)]GlcNAc
Procedure, shortened: as §1

[20] = biological target: GlcNAc(b1-2)Man(a1-3)[GlcNAc(b1-2)Man(a1-6)]Man(b1-4)GlcNAc(b1-4)GlcNAc
Procedure, shortened: as §1

Kdn(a2-3)Gal(b1-3)GlcNAc = biological target: Kdn(a2-3)Gal(b1-3)GlcNAc
Procedure, shortened: as §1

[21] = biological target: Man(a1-2)Man(a1-3)[Man(a1-2)Man(a1-6)]Man
Procedure, shortened: as §1

[22] = biological target: Man(a1-2)Man(a1-3)[Man(a1-6)]Man(a1-6)[Man(a1-2)Man(a1-3)]Man(b1-4)GlcNAc(b1-4)GlcNAc
Procedure, shortened: as §1

[23] = biological target: Man(a1-2)Man(a1-6)[Man(a1-3)]Man(a1-6)[Man(a1-2)Man(a1-2)Man(a1-3)]Man
Procedure, shortened: as §1

[24] = biological target: Neu5Ac(a2-3)Gal(b1-3)[GlcNAc(b1-6)]GalNAc
Procedure, shortened: as §1

[25] = biological target: Neu5Ac(a2-3)Gal(b1-3)[Neu5Ac(a2-6)]GalNAc
Procedure, shortened: as §1

Neu5Ac(a2-3)Gal(b1-4)Glc = biological target: Neu5Ac(a2-3)Gal(b1-4)Glc
Procedure, shortened: as §1

[26] = biological target: Neu5Ac(a2-3)Gal(b1-4)GlcNAc(b1-2)Man
Procedure, shortened: as §1

[27] = biological target: Neu5Ac(a2-3)Gal(b1-4)GlcNAc(b1-3)Gal(b1-4)GlcNAc(b1-3)[Neu5Ac(a2-3)Gal(b1-4)GlcNAc(b1-3)Gal(b1-4)GlcNAc(b1-6)]GalNAc
Procedure, shortened: as §1

[28] = biological target: Neu5Ac(a2-3)Gal(b1-4)GlcNAc(b1-3)GalNAc
Procedure, shortened: as §1

[29] = biological target: Neu5Ac(a2-3)Gal(b1-4)[Fuc(a1-3)]GlcNAc(b1-6)[Gal(b1-3)]GalNAc
Procedure, shortened: as §1

[30] = biological target: Neu5Ac(a2-6)Gal(b1-4)GlcNAc
Procedure, shortened: as §1

[31] = biological target: Neu5Ac(a2-6)Gal(b1-4)GlcNAc(b1-3)GalNAc
Procedure, shortened: as §1

[32] = biological target: Neu5Ac(a2-6)GalNAc(b1-4)GlcNAc
Procedure, shortened: as §1

[33] = biological target: Neu5Ac(a2-6)GlcNAc(b1-4)GlcNAc(b1-4)GlcNAc
Procedure, shortened: as §1

B1: BC2LB (Burholderia cenocepacia), B4EH85_BURCJ (protein)
chain: MGSSHHHHHHSSGENLYFQGHMSQPFTHDDLYALLQLAGNDATAVQANGDQAVLDRMRQFMTAQLVEKLPQYDVFVDIATIPYSFDVGSWQNKVKTDAAGEVVACTVTWAGAPGVLPGAAAKFGVGAVVNYFSKATPH
glycan array binding signal (z-score) [1]: -0.135 | glycan array binding signal (z-score) [2]: -0.166 | glycan array binding signal (z-score) [3]: -0.251 | glycan array binding signal (z-score) [4]: 0.245 | glycan array binding signal (z-score) [5]: -0.238 | glycan array binding signal (z-score) [6]: 6.98 | glycan array binding signal (z-score) [7]: 7.53 | glycan array binding signal (z-score) [8]: 0.001 | glycan array binding signal (z-score) (Fuc(a1-4)GlcNAc): 2.88 | glycan array binding signal (z-score) (Fuc(b1-3)GlcNAc): 1.63 | glycan array binding signal (z-score) [9]: 0.053 | glycan array binding signal (z-score) (Gal(a1-4)GlcNAc): -0.101 | glycan array binding signal (z-score) [10]: -0.227 | glycan array binding signal (z-score) [11]: -0.131 | glycan array binding signal (z-score) [12]: -0.143 | glycan array binding signal (z-score) [13]: 11.3 | glycan array binding signal (z-score) [14]: -0.198 | glycan array binding signal (z-score) [15]: 0.012 | glycan array binding signal (z-score) [16]: 0.995 | glycan array binding signal (z-score) (Gal3S(b1-4)Glc): 1.52 | glycan array binding signal (z-score) [17]: 0.149 | glycan array binding signal (z-score) [18]: -0.055 | glycan array binding signal (z-score) (Glc(b1-6)Glc): 0.216 | glycan array binding signal (z-score) [19]: 1.79 | glycan array binding signal (z-score) [20]: -0.234 | glycan array binding signal (z-score) (Kdn(a2-3)Gal(b1-3)GlcNAc): -0.201 | glycan array binding signal (z-score) [21]: -0.345 | glycan array binding signal (z-score) [22]: -0.397 | glycan array binding signal (z-score) [23]: -0.2 | glycan array binding signal (z-score) [24]: -0.242 | glycan array binding signal (z-score) [25]: 2.87 | glycan array binding signal (z-score) (Neu5Ac(a2-3)Gal(b1-4)Glc): 5.24 | glycan array binding signal (z-score) [26]: 2.39 | glycan array binding signal (z-score) [27]: -0.203 | glycan array binding signal (z-score) [28]: -0.104 | glycan array binding signal (z-score) [29]: -0.247 | glycan array binding signal (z-score) [30]: -0.206 | glycan array binding signal (z-score) [31]: 10.1 | glycan array binding signal (z-score) [32]: -0.418 | glycan array binding signal (z-score) [33]: -0.338
